# MOR-DOR ag: agonists of human mu-delta opioid receptor heterodimerization | P35372+P41143 | 340,000 tested, 0.3% active | cells, OPRM1-OPRD1 heterodimerization, luminescence | activation, % at 9.3 µM | AID 504326; in the data active = activation above about 18%
# Target sequence (P35372 whole entry, looked up): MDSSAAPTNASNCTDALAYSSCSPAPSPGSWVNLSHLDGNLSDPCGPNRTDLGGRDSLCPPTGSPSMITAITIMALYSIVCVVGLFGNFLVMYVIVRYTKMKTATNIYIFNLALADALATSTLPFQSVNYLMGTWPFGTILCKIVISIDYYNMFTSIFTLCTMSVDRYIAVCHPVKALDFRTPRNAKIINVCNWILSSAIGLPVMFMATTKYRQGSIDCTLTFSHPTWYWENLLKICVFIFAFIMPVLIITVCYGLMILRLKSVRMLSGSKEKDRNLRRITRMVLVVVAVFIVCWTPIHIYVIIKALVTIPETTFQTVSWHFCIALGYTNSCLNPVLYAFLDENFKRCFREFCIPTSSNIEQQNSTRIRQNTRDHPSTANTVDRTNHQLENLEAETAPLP
# Target sequence (P41143 whole entry, looked up): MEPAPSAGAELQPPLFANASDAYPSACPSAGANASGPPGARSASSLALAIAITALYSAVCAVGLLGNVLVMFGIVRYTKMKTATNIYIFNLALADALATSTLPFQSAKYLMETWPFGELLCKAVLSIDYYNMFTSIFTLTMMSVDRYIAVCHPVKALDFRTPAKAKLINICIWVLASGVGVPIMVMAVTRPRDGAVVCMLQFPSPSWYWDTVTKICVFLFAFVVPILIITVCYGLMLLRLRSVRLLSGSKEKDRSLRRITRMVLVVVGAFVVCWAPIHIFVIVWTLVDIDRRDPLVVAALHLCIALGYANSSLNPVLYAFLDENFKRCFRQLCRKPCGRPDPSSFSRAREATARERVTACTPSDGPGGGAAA
# MOR-DOR inv ag: mu-delta opioid heterodimer inverse agonism; P35372+P41143; cell-based MOR-DOR heterodimer luminescence; inhibition, % at 9.3 µM; 340,000 tested, 0.21% active; AID 504357; in the data active = inhibition above about 22%, passing the limit was not always enough
# HTR5A ag ctr: counter-screen for OPRM1-OPRD1 agonists: human HTR5A agonism; P47898; 340,000 tested, 0.61% active; activation, % at 9.3 µM; HTR5A agonist assay, luminescence, cell-based; AID 504692; in the data active = activation mostly above about 9.5%, no sharp cut-off; inactive = mostly below about 7.6%
# HTR5A inv ag: HTR5A inverse agonism, opioid heterodimer counter-screen. P47898. HTR5A cell line, luminescence. inhibition, % at 9.3 µM. 340,000 tested, 0.083% active; in the data active = inhibition mostly above about 23%, no sharp cut-off; inactive = mostly below about 18%
# HTR2A ag: mouse HTR2A agonism via beta-arrestin recruitment. CHO-K1 mHTR2A beta-arrestin complementation, luminescence; percent of 30 µM serotonin response. activation, % at 7.6 µM. 360,000 tested, 0.66% active. AID 624169;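 active = activation above a run cutoff, the mean activation of all tested compounds plus 3 SD, cut at about 14% in these data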
# OPRM1-D1 inv cf: OPRM1-OPRD1 heterodimer inverse agonism, confirmation | 580 tested, 20% active | inhibition, % at 9.3 µM | AID 504900 | shares compounds with MOR-DOR inv ag | cells expressing OPRM1/OPRD1 heterodimer, luminescence; in the data active = inhibition above about 32%
# HTR5A inv ctr2: HTR5A inverse agonism, opioid heterodimer counter-screen | shares compounds with MOR-DOR inv ag | HTR5A-expressing cells, luminescence | inhibition, % at 9.3 µM | 580 tested, under 10 active | AID 504914; call rule not given here
# Numbers stand for hits; - = inactive; . = no result given. Rows were chosen to be rich in hits. Some 1.6% of all compounds tested hit in one or more screens of this group.
SMILES,MOR-DOR ag,MOR-DOR inv ag,HTR5A ag ctr,HTR5A inv ag,HTR2A ag,OPRM1-D1 inv cf,HTR5A inv ctr2
CC(C1SC(=S)NC1=O)C1SC(=S)NC1=O (stereo not drawn),.,.,.,.,-,.,.
CCOC(=O)c1ccc(NC(=O)CSc2nnc(CNC(=O)c3ccccc3F)o2)cc1,-,-,-,-,-,.,.
CC1(C)CN(c2ccccc2)N(C(=O)c2ccc(F)cc2)C1=O,-,46,-,-,-,-,-
COc1ccc(CCNC(=O)c2ccc3c(c2)OCCO3)cc1,-,-,-,-,-,.,.
CNc1sc(C(=O)c2ccccc2F)c(N)c1-c1nc2ccccc2s1,-,48,-,-,-,-,-
CCc1cccc2c1NC(=O)C2=O,-,61,-,-,-,-,-
CS(=O)(=O)Nc1cccc(C(=O)CC2(O)C(=O)Nc3ccc(Br)cc32)c1 (stereo not drawn),-,35,-,-,-,-,-
CSc1ccc(CN2CCC(C)(Oc3ccccc3)C2)cc1 (stereo not drawn),.,.,.,.,-,.,.
Cc1ccc(NC(=S)NNC(=O)c2nn(C)cc2Cl)cc1,-,29,-,-,-,-,-
Cn1c(=O)[nH]c(=O)c2c1nc(Br)n2C/C=N/Nc1ccccc1,-,35,-,-,-,-,-
CC1CN(c2ccccc2)NC1=O (stereo not drawn),-,48,-,-,-,-,-
Cc1ccc(Cl)c2c1NC(=O)C2(O)CC(=O)c1ccc(Br)cc1 (stereo not drawn),-,30,-,-,-,-,-
O=C(OCc1nc2ccccc2s1)c1ccc(Br)o1,-,-,-,-,-,.,.
CCN(CC(=O)Nc1ccc2c(c1)OCCO2)C(=O)c1ccc(Cl)cc1Cl,-,-,-,-,-,.,.
COc1ccc(C[C@@H]2OC3(C=CC(=O)C=C3)O[C@H]2Cc2ccc(OC)cc2)cc1,-,39,-,-,-,-,-
COc1ccc(NC(=O)C2Cc3c(-c4cccc(NC(C)=O)c4)ccnc3O2)cc1 (stereo not drawn),.,.,.,.,-,.,.
CO[C@H]1CN(C)C(=O)c2cc(NC(=O)c3ccccc3)ccc2OC[C@H](C)NC[C@@H]1C,.,.,.,.,-,.,.
Cc1ccc(S(=O)(=O)Nc2cccc3cccnc23)cc1,-,44,-,-,-,-,-
CC(C)(C)c1cc(C(=O)NCC(=O)OCC(=O)c2cccc([N+](=O)[O-])c2)cc(C(C)(C)C)c1,-,46,-,-,-,37,52
O=C(CCc1ccccc1)OCC(=O)c1cccc([N+](=O)[O-])c1,-,54,-,-,-,31,-
CC(C)(Oc1ccc(F)cc1)C(=O)OCC(=O)c1ccc(S(C)(=O)=O)cc1,-,58,-,-,-,-,-
O=C(CN1C(=O)C2CC=CCC2C1=O)OCC(=O)c1ccc(Cl)c([N+](=O)[O-])c1 (stereo not drawn),-,89,-,38,-,59,-
Cc1ccc(C(=O)N(Cc2cccs2)C2CCS(=O)(=O)C2)cc1 (stereo not drawn),-,-,-,-,-,.,.
O=C(CC1(O)C(=O)Nc2cc(Cl)cc(Cl)c21)c1ccncc1 (stereo not drawn),-,29,-,-,-,-,-
Cc1cccc(-c2cc3c(nn2)-c2ccccc2C3=O)c1,-,88,-,-,-,-,-
SMILES,MOR-DOR ag,MOR-DOR inv ag,HTR5A ag ctr,HTR5A inv ag,HTR2A ag,OPRM1-D1 inv cf,HTR5A inv ctr2
O=C(NCc1nnnn1-c1ccc(F)cc1)c1ccc2c(c1)OCO2,.,.,.,.,-,.,.
CCCCN(CCCC)c1ccc(C(=O)c2ccccc2C(=O)O)c(O)c1,-,-,-,-,-,.,.
O=C(CC1(O)C(=O)Nc2ccccc21)c1cccc(Br)c1 (stereo not drawn),-,33,-,-,-,-,-
CC1(C)CN(c2ccccc2)N(C(=O)c2ccc(C#N)cc2)C1=O,-,51,-,-,-,-,-
CC(=O)Nc1cc(-c2ccc(CO)cc2)cn2c(-c3cccc(C(F)(F)F)c3)cnc12,.,.,.,.,-,.,.
Cc1ccc(NC(=O)CCCSc2nc3ccccc3[nH]2)cc1,-,-,-,-,-,.,.
COc1ccc(-c2cc3c(nn2)-c2ccccc2C3=O)cc1,-,91,-,-,-,75,-
O=C(Cn1nnc2ccccc21)OCC(=O)c1ccc(Cl)c(Cl)c1,-,71,-,-,-,-,-
COc1cccc(C(c2nnnn2C(C)(C)C)N2CCN(C/C=C/c3ccccc3)CC2)c1OC (stereo not drawn),.,.,.,.,-,.,.
O=C(CN1C(=O)C2C3CC(C(Br)C3Br)C2C1=O)OCC(=O)c1cccc([N+](=O)[O-])c1 (stereo not drawn),-,61,-,-,-,38,-
CCCc1nc2ccc(NC(=O)c3cccs3)cc2c(=O)n1Cc1ccccc1Cl,-,-,-,-,-,.,.
O=C(O)c1cccc(S(=O)(=O)Nc2ccc(Oc3ccccc3)cc2)c1,-,-,-,-,-,.,.
C/C(=N\N)c1c(-c2ccccc2)c2cc(C)ccc2[nH]c1=O,-,-,-,-,-,.,.
COc1ccccc1NC(=O)COC(=O)CN1C(=O)C(=O)c2ccccc21,-,57,-,-,-,-,-
CC1NC(=S)N(Cc2ccccc2)C1=O (stereo not drawn),-,33,-,-,-,-,-
O=C1c2ccccc2-c2nnc(-c3ccccc3)cc21,-,97,-,-,-,99,-
c1ccc(CSc2nnc(NC3CCCCC3)s2)cc1,.,.,.,.,-,.,.
COC(=O)CN1C(=O)C(O)(CC(=O)c2cccc(Br)c2)c2ccccc21 (stereo not drawn),-,43,-,-,-,-,-
ON1C(c2ccccc2C(F)(F)F)N(O)[C@H]2CCCC[C@H]21 (stereo partly drawn),-,41,-,-,-,-,-
O=C(CN1C(=O)c2ccccc2C1=O)NCC(=O)OCC(=O)c1cccc([N+](=O)[O-])c1,-,73,-,-,-,45,-
COc1ccc(CN(C(=O)c2oc3ccc(F)cc3c2C)C2CCS(=O)(=O)C2)cc1 (stereo not drawn),-,-,-,-,-,.,.
CCOc1ccccc1OCC(=O)Nc1cc(C)on1,-,-,-,-,-,.,.
O=C1C(NS(=O)(=O)c2cccs2)=C(N2CCOCC2)C(=O)c2ccccc21,-,41,-,-,-,-,-
COc1ccc(C(NC(=O)C2CCN(Cc3ccc(Oc4ccccc4)cc3)CC2)c2ccccc2C)cn1 (stereo not drawn),.,.,.,.,-,.,.
CCOc1ccc(-c2nnc3ccc(SCC(=O)Nc4nc5ccccc5s4)nn23)cc1,-,-,-,-,-,.,.
O=C(Cc1ccccc1)NCC(=O)OCC(=O)c1cccc([N+](=O)[O-])c1,-,64,-,-,-,58,-
NC(N)=N/N=C/c1cc([N+](=O)[O-])ccc1O,-,-,-,-,-,.,.
CC(=O)c1c(C)[nH]c(C(=O)OCC(=O)N2CCN(c3ccccc3)CC2)c1C,.,.,.,.,-,.,.
COc1ccc(CC(=O)Nc2nc3ccccc3[nH]2)cc1,-,-,-,-,-,.,.
